In publication PMC4336329 (PLoS ONE, 2015):
Among all 310,000 compounds or so, about 14,000 (4.5%) showed an effect of 50% or more. The effect is printed as a negative number. The sample as a whole holds a higher share of strong results than the screen did.

Target: human ether-à-go-go-related gene (hERG) potassium channel (human, UniProt Q12809)
Test: primary screen, population patch clamp on CHO cells stably expressing hERG; higher = less effect of the substance
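Further: peak tail current of the secondary pulse compared with the same well before compound.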

Chain of human ether-à-go-go-related gene (hERG) potassium channel (Q12809 whole entry, looked up): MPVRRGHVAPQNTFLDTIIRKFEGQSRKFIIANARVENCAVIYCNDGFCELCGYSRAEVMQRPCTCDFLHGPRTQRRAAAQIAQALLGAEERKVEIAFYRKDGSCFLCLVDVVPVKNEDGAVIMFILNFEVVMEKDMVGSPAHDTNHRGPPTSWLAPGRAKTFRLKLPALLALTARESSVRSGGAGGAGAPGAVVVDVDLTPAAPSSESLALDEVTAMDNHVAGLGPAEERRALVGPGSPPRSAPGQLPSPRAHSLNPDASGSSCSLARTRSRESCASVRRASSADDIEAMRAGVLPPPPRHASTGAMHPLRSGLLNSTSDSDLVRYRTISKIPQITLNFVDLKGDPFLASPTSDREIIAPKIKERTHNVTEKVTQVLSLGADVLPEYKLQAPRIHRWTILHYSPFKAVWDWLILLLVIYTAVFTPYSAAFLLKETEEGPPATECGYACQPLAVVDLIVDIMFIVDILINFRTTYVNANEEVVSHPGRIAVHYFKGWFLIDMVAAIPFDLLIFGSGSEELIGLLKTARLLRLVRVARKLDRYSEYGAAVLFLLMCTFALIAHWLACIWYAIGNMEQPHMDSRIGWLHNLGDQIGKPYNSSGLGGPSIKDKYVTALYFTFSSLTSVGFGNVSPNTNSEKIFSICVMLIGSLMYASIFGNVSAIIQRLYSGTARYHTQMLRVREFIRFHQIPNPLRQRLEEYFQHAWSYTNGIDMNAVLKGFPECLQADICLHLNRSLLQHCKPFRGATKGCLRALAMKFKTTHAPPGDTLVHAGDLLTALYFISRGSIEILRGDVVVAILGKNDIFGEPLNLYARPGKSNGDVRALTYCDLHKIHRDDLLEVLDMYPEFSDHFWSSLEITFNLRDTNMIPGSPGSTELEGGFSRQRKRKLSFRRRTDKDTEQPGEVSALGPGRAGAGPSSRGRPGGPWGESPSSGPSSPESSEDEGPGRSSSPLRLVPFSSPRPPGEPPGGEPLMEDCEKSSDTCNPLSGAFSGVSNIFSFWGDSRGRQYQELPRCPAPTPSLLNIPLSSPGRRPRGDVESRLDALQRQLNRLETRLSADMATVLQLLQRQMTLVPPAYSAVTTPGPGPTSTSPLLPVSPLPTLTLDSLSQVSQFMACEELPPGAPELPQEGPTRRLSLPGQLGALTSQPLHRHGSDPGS

Structure (SMILES)	hERG current change (%, negative = inhibition) at 10uM [%]
COCCN1CN=C(NS(=O)(=O)c2ccc(C)cc2)NC1	16.3
Cc1ccccc1Nc1nc(N)nc(COC(=O)CCNS(=O)(=O)c2ccccc2)n1	-9.32
Cc1cc(Nc2ccc(O)cc2)ccc1N	14.1
O=S(=O)(Nc1ccccc1Cl)c1cc(NC(=S)NCCN2CCOCC2)ccc1Cl	14
O=C(CCC(=O)N1CCOc2ccc(Cl)cc21)NCCCN1CCOCC1	6.57
Cc1ccc2nc(CSc3nnc4ccccn34)cc(=O)n2c1	13.2
COc1ccc(-n2c3c(c(=O)[nH]c2=O)C(NC(=O)c2ccncc2)(C(F)(F)F)C(=O)N3)cc1 (stereo not shown)	18.1
C=CCNC(=O)c1onc(CSc2ccc(F)cc2)c1C(=O)NCCOC	-43
CNS(=O)(=O)c1cc(O)c2c(S(=O)(=O)NC)cccc2c1	11
Cc1ccc(NC(=O)Cn2cnc3cc([N+](=O)[O-])ccc3c2=O)c(Cl)c1	16.4
O=C(c1ccc(N2CCN(C(=O)c3ccc(F)c(F)c3)CC2)cc1)c1cccc(F)c1	-16.7
O=C(C1CC(=O)N(c2ccc(Cl)cc2)C1)N1CCOCC1 (stereo not shown)	-0.293
O=C(COc1ccccc1)Nc1nonc1NC(=O)COc1ccccc1	-12.8
Cc1ccc(-c2csc3ncnc(N4CCN(c5ccccc5O)CC4)c23)cc1	25.8
Cc1cnc(NC(=O)CSc2c(Cl)cccc2Cl)s1	-6.06
CCOc1ccc(S(=O)(=O)N2CCCCC2)cc1NC(=O)Cc1ccsc1	2.15
Cc1ccc(S(=O)(=O)N2CCCCC2)cc1NC(=O)c1cc2ccccc2o1	-7.85
CC1(c2ccc(OC(F)F)cc2)NC(=O)N(CC(=O)Nc2ccccc2)C1=O (stereo not shown)	-51.3
O=S(=O)(/N=C(/NC(=S)Nc1ccccc1)c1ccccc1)c1ccc(Cl)cc1	18.9
NC(=O)CSC1=Nc2ccccc2C2=NC(CC(=O)NCc3cccs3)C(=O)N12 (stereo not shown)	11.2
CC(C)(C#N)Nn1cnnc1	17.1
CCN(CC)CC(=O)c1c(N)n(Cc2ccccc2)c(=O)n(C)c1=O	-2.27

Structure (SMILES)	hERG current change (%, negative = inhibition) at 10uM [%]
CN1CCN(/N=C/c2nc(-c3ccc(Cl)cc3)n3ccccc23)CC1	-62.1
O=C(NC1CCCCC1)C(c1ccc2ncccc2c1)N(Cc1ccc2c(c1)OCO2)C(=O)c1cccs1 (stereo not shown)	-37.1
O=C(CSc1nnc(CNC(=O)c2cccc(C(F)(F)F)c2)o1)NC1CCCC1	5.51
CCOC(=O)c1cnc2ccc(Br)cc2c1NCCO	-9.88
CCN(CC)CCNC(=S)Nc1ccc2nc(N3CCN(CC)CC3)cc(C)c2c1	11.2
Cc1cc(-c2nn3c(C)nnc3s2)ccc1NC(=O)C(C)(C)C	10.7
CCCCCCCN1CCC(=O)N([C@H](CO)Cc2ccccc2)CC1	-78.8
Cc1ccc(-c2c[n+](CC(=O)Nc3nc(-c4ccc(F)cc4)cs3)c3n2CCC3)cc1.[Cl-]	-74.2
CCC(=O)NC(c1cc(Cl)c2ccccc2c1O)C1CC1 (stereo not shown)	14.5
O=C(c1ccc(Cl)c(S(=O)(=O)N2CCCCC2)c1)N1CCCCC1	-31.7
O=c1oc2ccccc2c2c1nnn2CCO	8.06
CCOC(=O)N1CCN(S(=O)(=O)c2ccc(C(=O)N(CCCN(C)C)c3nc4cc(OC)ccc4s3)cc2)CC1.Cl	-56.2
O=S(=O)(c1ccc(Cl)cc1)N1CCN(CCc2ccncc2)CC1	-55.3
CCOC(=O)CSc1nc2cc(C(=O)NCC3CCCO3)ccc2c(=O)n1Cc1ccco1 (stereo not shown)	-39.3
CC(C)Oc1ccccc1-c1cc(C(=O)N/N=C/c2cccnc2)c2ccccc2n1	-51.1
COc1ccccc1C(=O)Nc1nnc(S(=O)(=O)N2CCCCCC2)s1	3.54
Cc1nc2ncccn2c1-c1csc(Nc2ccccc2)n1	-54.7
CCCCNS(=O)(=O)c1ccc(NC(=O)C2CCCO2)cc1 (stereo not shown)	-8.88
CN1CCN(S(=O)(=O)c2cccc([N+](=O)[O-])c2)CC1	18.7
O=C(NCc1ccc(F)cc1)NC(=O)c1ccc(Cl)cc1	8.5
CCC(=O)N1N=C(c2ccc(NS(C)(=O)=O)cc2)CC1c1ccc(C)cc1 (stereo not shown)	-44.7
O=C(NC(Cc1ccccc1)c1ccc2c(c1)OCCCO2)c1ccc(F)cc1 (stereo not shown)	8.05

Structure (SMILES)	hERG current change (%, negative = inhibition) at 10uM [%]
CSCCC(C)N1CCC(Oc2ccc(C(=O)N3CCCC3)cc2)CC1 (stereo not shown)	-31.3
CCCCOc1ccc(C(=O)NCC(=O)N(C)CC(=O)Nc2ccc(N3CCOCC3)cc2)cc1	-27.4
CCCCCn1c(CN2CCCCC2C)nc2c1c(=O)n(C)c(=O)n2C (stereo not shown)	-44.7
O=C(C1CCCN(S(=O)(=O)c2cnc[nH]2)C1)N1CCN(c2ccc(Cl)cc2)CC1 (stereo not shown)	-35
CN(C)/C=C\C(=C/C(=O)C(F)(F)F)Nc1ccccc1Oc1ccccc1	-24.4
Cc1ccccc1C1CC(c2ccc(Br)cc2)Nc2nc(N)nn21 (stereo not shown)	-52.3
CCCCN(C)C(=S)Nc1ccc2nc(N3CCN(CC)CC3)cc(C)c2c1	-78.9
OC(CNC1Cc2ccccc2C1)COc1ccc(Cl)cc1 (stereo not shown)	-68.8
COc1ccc(OC)c(-c2nc(C(=O)NCCCN3CCOCC3)cc3c2[nH]c2ccccc23)c1	-65.7
O=C(CN1CCCC1)Nc1sc2c(c1C(=O)Nc1ccc(Br)cc1)CCC2	-1.29
CCOCCCNC(=S)N1CCN(C(=O)C(=O)Nc2ccc(C(=O)OC)cc2)CC1	-40.6
CCN(CC(=O)NCc1cccs1)C(=O)/C=C/c1ccc(OC)c(OC)c1	-23.5
CC(C)CNC(=O)CN(c1ccccc1)S(=O)(=O)c1ccccc1[N+](=O)[O-]	2.38
COc1cccc(CN2CCN(Cc3c(C)nn(C(C)C)c3C)CC2CCO)c1 (stereo not shown)	-2.68
Cc1cc(C)cc(NC(=S)NC2CC3CCCC(C2)N3CC(C)C)c1 (stereo not shown)	-7.32
CC1CC(C)CN(C(=O)Nc2ccccc2F)C1 (stereo not shown)	22.9
Cc1ccccc1N1CCN(CCCCN2C(=O)C3CCCN3C2=O)CC1.Cl.O (stereo not shown)	-65.4
COc1ccccc1NC(=O)CSc1ccc2nnc(-c3ccc(C)cc3)n2n1	-26.6
c1ccc(COc2cncc(-c3cccnc3)c2)cc1	-17.8
C=CCn1c(CCNC(=O)c2ccccc2F)nnc1SCC(=O)Nc1nc(C)cs1	-5.2
C=CCn1c(COc2ccc(OC)cc2)nc2ccccc21	-79.8
Cn1nc(C(C)(C)C)c([N+](=O)[O-])c1C(=O)N1CCOCC1	17.3

Structure (SMILES)	hERG current change (%, negative = inhibition) at 10uM [%]
CCN(CC)c1ccc(NC(=O)CSc2ccsc2[N+](=O)[O-])c(C)c1	5.74
Cc1sc2c(c1C)C(c1cccs1)=NCC(=O)N2CC(=O)NCc1cccs1	-56.2
N#Cc1cccc(S(=O)(=O)N2CCN(c3ccnc4cc(Cl)ccc34)CC2)c1	-70.7
COc1ccc(-c2csc(NCCc3nc4cc(Cl)c(N5CCCCC5)cc4n3CCOCCO)n2)cc1	-10.4
COc1ccccc1/C=N\Nc1ccccc1[N+](=O)[O-]	21.7
O=S(=O)(c1ccccc1OC(F)(F)F)N1CCN(c2ccnc3cc(Cl)ccc23)CC1	-18.4
CC(C)CN(C(=O)COC(=O)C1CC1)c1c(N)n(Cc2ccccc2)c(=O)[nH]c1=O	13
CCOc1ccc(NC(=O)CSc2n[nH]c(N)n2)c([N+](=O)[O-])c1	-6.62
Cc1nonc1C(=O)N1CCCC(N2CCN(c3ccc(F)cc3)CC2)C1 (stereo not shown)	-51.8
CN(C)CC(NC(=O)c1cccc(S(=O)(=O)Nc2ccc3c(c2)OCO3)c1)c1ccccc1 (stereo not shown)	-14.8
COc1ccccc1CNC(=O)c1cccs1	3.82
COc1cccc(C(=O)C2CCCN(Cc3cccn3-c3cccnc3)C2)c1 (stereo not shown)	-29
Cc1cccc(CN2CCCC(C(=O)N3CCc4ccccc4C3)C2)c1.O=C(O)C(=O)O (stereo not shown)	-51.3
COc1cc(/C=C2\SC(N3CCC(C)CC3)=NC2=O)ccc1O	-5.99
C=C[C@@]12CN(C)[C@H]3[C@H]1[C@@]1(C(=O)Nc4ccccc41)C1CC2[C@@H]3CO1	13
O=C(CSC1=Nc2ccccc2C2=NC(c3ccccc3)C(=O)N12)NC1CCCCC1 (stereo not shown)	-20.1
O=C(CN1C(=O)NC(Cc2ccccc2)C1=O)Nc1ccc(F)cc1 (stereo not shown)	-7.41
COc1ccc(NS(=O)(=O)c2cc3c(cc2C)N(C)CCO3)c(OC)c1	1.28
Cc1ccc(NC(=O)NCC2CCN(Cc3cccc(Cl)c3)CC2)c(Cl)c1	-59.8
O=C(OCc1cccc(Cl)c1)c1cc([N+](=O)[O-])ccc1N1CCOCC1	-38.7
COc1ccc(C(=O)N/C(=C\c2cccc3ccccc23)C(=O)N2CCN(C)CC2)cc1OC	-50.6
CC(=O)c1cc2c(cc1NC(=O)CCc1c(C)nc3ncnn3c1C)OCO2	-10.1
